# Shown is part of a subset that was picked to be rich in the strongest signals.
# B1: CLEC5A (Homo sapiens), Q9NY25 (protein)
# chain: MNWHMIISGLIVVVLKVVGMTLFLLYFPQIFNKSNDGFTTTRSYGTVSQIFGSSSPSPNGFITTRSYGTVCPKDWEFYQARCFFLSTSESSWNESRDFCKGKGSTLAIVNTPEKLKFLQDITDAEKYFIGLIYHREEKRWRWINNSVFNGNVTNQNQNFNCATIGLTKTFDAASCDISYRRICEKNAK
# Tests used:
# Experiment in all cases: glycan array binding signal (z-score within array); higher = stronger binding
# Details in all cases: glycan notation: IUPAC condensed, linker removed
# [1] = target: 4d8dNeu5Ac(a2-3)Gal(b1-4)Glc
# Outline: (§1)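 Negative Z-scores can be read as non-binding. The Z-score is calculated within each array and then averaged across arrays of one protein sequence at different concentrations or buffers and across linkers. Arrays, 3228 in all, were curated from the Consortium for Functional Glycomics database and kept only where the protein sequence was available.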
# [2] = target: 4dNeu5Ac(a2-3)Gal(b1-4)Glc
# Outline: as §1
# [3] = target: Fuc(a1-2)Gal(b1-3)GlcNAc(b1-2)Man(a1-3)[Fuc(a1-2)Gal(b1-3)GlcNAc(b1-2)Man(a1-6)]Man(b1-4)GlcNAc(b1-4)GlcNAc
# Outline: as §1
# [4] = target: Fuc(a1-2)Gal(b1-3)[Fuc(a1-4)]GlcNAc(b1-2)Man(a1-3)[Fuc(a1-2)Gal(b1-3)[Fuc(a1-4)]GlcNAc(b1-2)Man(a1-3)]Man(b1-4)GlcNAc(b1-4)GlcNAc
# Outline: as §1
# [5] = target: Fuc(a1-2)[Gal(a1-3)]Gal(b1-3)GlcNAc
# Outline: as §1
# [6] = target: Fuc(a1-2)[Gal(a1-3)]Gal(b1-4)GlcNAc(b1-3)[Fuc(a1-2)[Gal(a1-3)]Gal(b1-4)GlcNAc(b1-6)]GalNAc
# Outline: as §1
# [7] = target: Fuc(a1-2)[GalNAc(a1-3)]Gal(b1-4)GlcNAc(b1-2)Man(a1-3)[Fuc(a1-2)[GalNAc(a1-3)]Gal(b1-4)GlcNAc(b1-2)Man(a1-6)]Man(b1-4)GlcNAc(b1-4)[Fuc(a1-6)]GlcNAc
# Outline: as §1
# [8] = target: Fuc(a1-2)[GalNAc(a1-3)]Gal(b1-4)GlcNAc(b1-3)Gal(b1-4)GlcNAc
# Outline: as §1
# [9] = target: Fuc(a1-2)[GalNAc(a1-3)]Gal(b1-4)[Fuc(a1-3)]GlcNAc(b1-3)GalNAc
# Outline: as §1
# [10] = target: Fuc(a1-3)[Gal(b1-4)]GlcNAc(b1-3)[Fuc(a1-2)]Gal(b1-4)Glc
# Outline: as §1
# [11] = target: Fuc(a1-4)GlcNAc
# Outline: as §1
# [12] = target: Gal(b1-3)Gal(b1-4)GlcNAc(b1-2)Man(a1-3)[Gal(b1-3)Gal(b1-4)GlcNAc(b1-2)Man(a1-6)]Man(b1-4)GlcNAc(b1-4)GlcNAc
# Outline: as §1
# [13] = target: Gal(b1-3)GlcNAc(a1-6)Gal(b1-4)GlcNAc
# Outline: as §1
# [14] = target: Gal(b1-3)GlcNAc(b1-3)Gal(b1-4)Glc
# Outline: as §1
# [15] = target: Gal(b1-3)GlcNAc(b1-3)Gal(b1-4)[Fuc(a1-3)]GlcNAc(b1-6)[Gal(b1-3)GlcNAc(b1-3)]Gal(b1-4)Glc
# Outline: as §1
# [16] = target: Gal(b1-3)[Fuc(a1-4)]GlcNAc(b1-2)Man(a1-3)[Gal(b1-3)[Fuc(a1-4)]GlcNAc(b1-2)Man(a1-6)]Man(b1-4)GlcNAc(b1-4)GlcNAc
# Outline: as §1
# [17] = target: Gal(b1-3)[Fuc(a1-4)]GlcNAc(b1-3)Gal(b1-4)[Fuc(a1-3)]GlcNAc
# Outline: as §1
# [18] = target: Gal(b1-3)[Fuc(a1-4)]GlcNAc(b1-3)Gal(b1-4)[Fuc(a1-3)]GlcNAc(b1-6)[Gal(b1-3)[Fuc(a1-4)]GlcNAc(b1-3)]Gal(b1-4)Glc
# Outline: as §1
# [19] = target: Gal(b1-3)[Neu5Ac(a2-6)]GalNAc
# Outline: as §1
# [20] = target: Gal(b1-4)Glc
# Outline: as §1
# [21] = target: Gal(b1-4)GlcNAc(b1-2)Man(a1-6)[GlcNAc(b1-2)Man(a1-3)]Man(b1-4)GlcNAc(b1-4)[Fuc(a1-6)]GlcNAc
# Outline: as §1
# [22] = target: Gal(b1-4)GlcNAc(b1-2)Man(a1-6)[Man(a1-3)]Man(b1-4)GlcNAc(b1-4)[Fuc(a1-6)]GlcNAc
# Outline: as §1
# [23] = target: Gal(b1-4)GlcNAc(b1-3)Gal(b1-4)GlcNAc(b1-2)Man(a1-3)[Gal(b1-4)GlcNAc(b1-3)Gal(b1-4)GlcNAc(b1-2)Man(a1-6)]Man(b1-4)GlcNAc(b1-4)[Fuc(a1-6)]GlcNAc
# Outline: as §1
# [24] = target: Gal(b1-4)GlcNAc(b1-3)Gal(b1-4)GlcNAc(b1-3)Gal(b1-4)GlcNAc
# Outline: as §1
# [25] = target: Gal(b1-4)GlcNAc(b1-3)Gal(b1-4)GlcNAc(b1-3)Gal(b1-4)GlcNAc(b1-3)Gal(b1-4)GlcNAc(b1-2)Man(a1-3)[Gal(b1-4)GlcNAc(b1-3)Gal(b1-4)GlcNAc(b1-3)Gal(b1-4)GlcNAc(b1-3)Gal(b1-4)GlcNAc(b1-2)Man(a1-6)]Man(b1-4)GlcNAc(b1-4)[Fuc(a1-6)]GlcNAc
# Outline: as §1
# [26] = target: Gal(b1-4)GlcNAc(b1-3)Gal(b1-4)GlcNAc(b1-3)Gal(b1-4)GlcNAc(b1-3)Gal(b1-4)GlcNAc(b1-3)Gal(b1-4)GlcNAc(b1-2)[Gal(b1-4)GlcNAc(b1-3)Gal(b1-4)GlcNAc(b1-3)Gal(b1-4)GlcNAc(b1-3)Gal(b1-4)GlcNAc(b1-3)Gal(b1-4)GlcNAc(b1-6)]Man(a1-6)[Gal(b1-4)GlcNAc(b1-3)Gal(b1-4)GlcNAc(b1-3)Gal(b1-4)GlcNAc(b1-3)Gal(b1-4)GlcNAc(b1-3)Gal(b1-4)GlcNAc(b1-2)Man(a1-3)]Man(b1-4)GlcNAc(b1-4)[Fuc(a1-6)]GlcNAc
# Outline: as §1
# [27] = target: Gal(b1-4)GlcNAc(b1-3)[Fuc(a1-3)GlcNAc(b1-6)]Gal(b1-4)Glc
# Outline: as §1
# [28] = target: Gal(b1-4)GlcNAc(b1-3)[Fuc(a1-3)[Gal(b1-4)]GlcNAc(b1-6)]Gal(b1-4)Glc
# Outline: as §1
# [29] = target: Gal(b1-4)GlcNAc(b1-6)[Gal(b1-3)]GalNAc
# Outline: as §1
# [30] = target: Gal3S(b1-3)[Fuc(a1-4)]GlcNAc
# Outline: as §1
# [31] = target: GalNAc(a1-3)GalNAc(a1-3)Gal(a1-4)Gal(b1-4)GlcNAc
# Outline: as §1
# [32] = target: GalNAc(b1-4)Gal(b1-4)Glc
# Outline: as §1
# [33] = target: GalNAc(b1-4)GlcNAc
# Outline: as §1
# [34] = target: GalNAc(b1-4)GlcNAc(b1-3)GalNAc(b1-4)GlcNAc
# Outline: as §1
# [35] = target: GalNAc3S(b1-4)GlcNAc
# Outline: as §1
# [36] = target: Glc(a1-3)Glc(a1-3)Man(a1-2)Man(a1-2)Man(a1-3)[Man(a1-3)[Man(a1-6)]Man(a1-6)]Man(b1-4)GlcNAc
# Outline: as §1
# [37] = target: Glc(a1-4)Glc(a1-4)Glc(a1-4)Glc(a1-4)Glc(a1-4)Glc
# Outline: as §1
# [38] = target: Glc(a1-6)Glc
# Outline: as §1
binder,measurement,setting,value
B1,glycan array binding signal (z-score),[1],-0.32
same,glycan array binding signal (z-score),[2],-0.32
same,glycan array binding signal (z-score),[3],0.119
same,glycan array binding signal (z-score),[4],0.282
same,glycan array binding signal (z-score),[5],-0.016
same,glycan array binding signal (z-score),[6],2
same,glycan array binding signal (z-score),[7],0.189
same,glycan array binding signal (z-score),[8],0.56
same,glycan array binding signal (z-score),[9],2.38
same,glycan array binding signal (z-score),[10],-0.32
same,glycan array binding signal (z-score),[11],11.1
same,glycan array binding signal (z-score),[12],2.62
same,glycan array binding signal (z-score),[13],-0.327
same,glycan array binding signal (z-score),[14],-0.282
same,glycan array binding signal (z-score),[15],-0.154
same,glycan array binding signal (z-score),[16],1.69
same,glycan array binding signal (z-score),[17],-0.037
same,glycan array binding signal (z-score),[18],-0.32
same,glycan array binding signal (z-score),[19],-0.023
same,glycan array binding signal (z-score),[20],-0.243
same,glycan array binding signal (z-score),[21],-0.031
same,glycan array binding signal (z-score),[22],4.98
same,glycan array binding signal (z-score),[23],0.05
same,glycan array binding signal (z-score),[24],0.076
same,glycan array binding signal (z-score),[25],1.88
same,glycan array binding signal (z-score),[26],0.25
same,glycan array binding signal (z-score),[27],-0.199
same,glycan array binding signal (z-score),[28],-0.031
same,glycan array binding signal (z-score),[29],-0.196
same,glycan array binding signal (z-score),[30],0.015
same,glycan array binding signal (z-score),[31],-0.892
same,glycan array binding signal (z-score),[32],-0.144
same,glycan array binding signal (z-score),[33],-0.135
same,glycan array binding signal (z-score),[34],-0.136
same,glycan array binding signal (z-score),[35],-0.162
same,glycan array binding signal (z-score),[36],-0.32
same,glycan array binding signal (z-score),[37],1.32
same,glycan array binding signal (z-score),[38],1.7

# Reference: the supplement of paper PMC8728848
